Measurements as given in PubChem BioAssay.
The source made the active and inactive calls. Unless noted, the rule behind the calls is not given here.

Experiments:
[1] = resazurin metabolic signal in HepG2 cells – cell-based, resazurin fluorescence, 24 h, PK04 Diversity Set, profiling panel (AID 1172); details: HepG2 viability, higher = more signal
[2] = budding yeast growth changes without added modifier – OD600, strain BY4716, 24 h, basal condition, primary screen (AID 1173); details: S. cerevisiae BY4716 growth, OD600, 24 h; higher = more signal, called active from +8 up or from −8 down
[3] = viability profiling in MM1S myeloma cells – cell-based, resazurin fluorescence, basal, 24 h, PK04 Diversity Set, profiling panel (AID 1174); details: higher = more signal, called active from +8 up or from −8 down;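 note: MM1S multiple myeloma cell line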
[4] = target: Dihydroorotate dehydrogenase (quinone), mitochondrial (Plasmodium falciparum (isolate 3D7)) (UniProt Q08210); experiment: inhibition of P. falciparum DHODH – biochemical, C-terminal His tag, absorbance 600 nm, primary screen (AID 1175); details: PfDHODH enzyme, DCIP absorbance 600 nm; higher = more signal, called active from +8 up or from −8 down;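 note: recombinant parasite enzyme with a five histidine tag at its C terminus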
Dihydroorotate dehydrogenase (quinone), mitochondrial (Plasmodium falciparum (isolate 3D7)), sequence (Q08210 whole entry, looked up): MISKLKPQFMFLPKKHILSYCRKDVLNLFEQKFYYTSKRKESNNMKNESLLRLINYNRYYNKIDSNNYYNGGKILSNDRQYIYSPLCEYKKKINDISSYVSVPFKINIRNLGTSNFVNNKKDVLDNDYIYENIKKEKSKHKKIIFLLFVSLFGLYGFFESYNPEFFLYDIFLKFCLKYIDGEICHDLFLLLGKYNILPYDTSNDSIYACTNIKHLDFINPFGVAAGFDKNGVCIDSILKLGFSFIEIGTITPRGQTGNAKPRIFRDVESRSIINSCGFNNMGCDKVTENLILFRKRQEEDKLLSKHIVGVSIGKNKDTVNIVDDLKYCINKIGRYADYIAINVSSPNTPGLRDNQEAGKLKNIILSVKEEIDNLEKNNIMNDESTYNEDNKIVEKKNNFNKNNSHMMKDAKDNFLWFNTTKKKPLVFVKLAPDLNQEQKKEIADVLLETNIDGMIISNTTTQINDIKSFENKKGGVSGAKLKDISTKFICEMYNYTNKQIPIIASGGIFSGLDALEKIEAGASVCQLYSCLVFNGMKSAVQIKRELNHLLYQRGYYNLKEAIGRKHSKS

[5] = inhibition of PAO1 biofilm formation – strain PAO1, LB-PBS medium, absorbance 600 nm, primary screen (AID 1176); details: P. aeruginosa PAO1 growth/biofilm, A600, 12 h; higher = more signal
[6] = growth modulation of vineyard yeast isolate – strain RM11-1a, OD600, basal, 24 h, primary screen (AID 1177);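 note: cultures grown under basal conditions with no added stressor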; details: S. cerevisiae RM11-1a growth, OD600, 24 h; higher = more signal, called active from +8 up or from −8 down
[7] = growth of efflux-deficient E. coli DRC39 – strain DRC39, OD650, 24 h, E. coli filamentation inducers, primary screen (AID 1178);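 note: growth measured as culture turbidity by optical density at 650 nm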; details: E. coli DRC39 acrAB, higher = more signal, called active from +8 up or from −8 down
[8] = growth of efflux-deficient E. coli DRC39 – strain DRC39, OD650, 48 h, E. coli filamentation inducers, primary screen (AID 1179);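 note: screen aims at cell division blockers that make cells filament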; details: E. coli DRC39 delta-acrAB growth, higher = more signal, called active from +8 up or from −8 down
[9] = viability profiling in RPMI8226 myeloma cells – cell-based, resazurin fluorescence, basal, 24 h, PK04 Diversity Set, profiling panel (AID 1180); details: higher = more signal;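 note: RPMI8826 multiple myeloma cell line at 5000 cells per well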
[10] = target: E3 ubiquitin-protein ligase XIAP (Homo sapiens) (UniProt P98170); experiment: small molecules binding XIAP protein – biophysical, small-molecule microarray, fluorescence 635 nm, primary screen (AID 1181); details: higher = more signal;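 note: score merges 667 nm emission and signal to noise over triplicate slides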
E3 ubiquitin-protein ligase XIAP (Homo sapiens), sequence (P98170 whole entry, looked up, the tested form may be a part): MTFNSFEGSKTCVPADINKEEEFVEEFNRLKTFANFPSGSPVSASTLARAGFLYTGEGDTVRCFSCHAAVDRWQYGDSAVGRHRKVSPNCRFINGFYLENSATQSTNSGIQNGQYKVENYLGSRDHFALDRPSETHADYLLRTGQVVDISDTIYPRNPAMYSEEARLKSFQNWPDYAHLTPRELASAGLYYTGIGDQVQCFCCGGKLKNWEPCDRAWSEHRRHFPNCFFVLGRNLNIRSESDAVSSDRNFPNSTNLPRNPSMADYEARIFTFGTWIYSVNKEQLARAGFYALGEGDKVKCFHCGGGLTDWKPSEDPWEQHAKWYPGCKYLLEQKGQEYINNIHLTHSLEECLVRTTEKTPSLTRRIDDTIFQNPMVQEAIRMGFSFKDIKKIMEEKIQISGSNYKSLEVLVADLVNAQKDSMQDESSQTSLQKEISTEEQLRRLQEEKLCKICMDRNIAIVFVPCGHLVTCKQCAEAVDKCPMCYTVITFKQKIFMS

[11] = test system: XIP peptide (Xip251-270) binding; experiment: XIP fragment 251-270 binding compounds – biochemical, small-molecule microarray, fluorescence 635/667 nm, 0.1 µg/mL protein, primary screen (AID 1182); details: fluorescent protein binding, 635 nm, higher = more signal, called active from +8 up or from −8 down
XIP peptide (Xip251-270) = experiment: compounds binding XIP fragment 251-270 – biochemical, small-molecule microarray, fluorescence 635/667 nm, 0.5 µg/mL protein, primary screen (AID 1183); details: fluorescence 635 nm, higher = more signal
[12] = blood-stage malaria parasite viability loss – strain 3D7, DAPI fluorescence, 100 nL, primary screen (AID 1184);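 note: parasites grown inside human red blood cells in medium with human serum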; details: P. falciparum 3D7 growth, 3 d, higher = more signal
[13] = target: Homeobox protein Hox-A13 (Mus musculus) (UniProt Q62424); experiment: disruptors of Hoxa13 oligonucleotide interaction – biochemical, fluorescence polarization, labeled oligonucleotide, primary screen (AID 1185); details: Hoxa13:DNA binding, 15 min, higher = more signal, called active from +8 up or from −8 down
Homeobox protein Hox-A13 (Mus musculus), sequence (Q62424 whole entry, looked up): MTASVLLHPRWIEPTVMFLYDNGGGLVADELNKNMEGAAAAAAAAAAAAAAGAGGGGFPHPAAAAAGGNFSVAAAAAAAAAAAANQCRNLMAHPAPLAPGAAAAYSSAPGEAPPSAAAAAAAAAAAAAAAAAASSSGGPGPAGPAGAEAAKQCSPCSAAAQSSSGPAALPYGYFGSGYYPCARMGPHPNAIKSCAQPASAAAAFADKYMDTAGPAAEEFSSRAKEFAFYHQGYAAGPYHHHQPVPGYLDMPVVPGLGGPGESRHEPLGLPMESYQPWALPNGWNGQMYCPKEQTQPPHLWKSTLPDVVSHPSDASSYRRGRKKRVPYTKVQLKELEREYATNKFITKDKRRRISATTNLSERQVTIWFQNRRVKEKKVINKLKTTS

[14] = blockers of DNA damage checkpoint Chk1 activation – imaging, HeLa, hydroxyurea, phospho-Chk1 antibody, percent positive cells, primary screen (AID 1186); details: hydroxyurea-induced phospho-Chk1 immunofluorescence imaging, higher = more signal
[15] = blockers of DNA damage checkpoint Chk1 activation – imaging, HeLa, hydroxyurea, phospho-Chk1 nuclear intensity, primary screen (AID 1187); details: hydroxyurea-induced phospho-Chk1 immunofluorescence imaging, higher = more signal

SMILES	z-score [1]	z-score [2]	z-score [3]	composite z-score [4]	z-score [5]	z-score [6]	z-score [7]	z-score [8]	z-score [9]	composite z-score [10]	composite z-score [11]	composite z-score (XIP peptide (Xip251-270))	z-score [12]	z-score [13]	z-score [14]	z-score [15]
O=C1OCCC=C[C@H]2OC34C=CCN(c5ccc(Cl)cc5)C(=O)[C@H]3N(CCCCCO)C(=O)[C@@H]4C12 (some centres undefined)	1.25	-0.508 (inactive)	0.89 (inactive)	-0.417 (inactive)	-0.525 (inactive)	-0.429 (inactive)	1.68 (inactive)	1.83 (inactive)	0.599	0.23	0.445 (inactive)	-0.342	0.684	-5.82 (inactive)	0.578 (inactive)	0.434 (inactive)
COc1ccc(NN2C(C(O)c3ccccn3)C=CC3C(=O)N(C4CCCCC4)C(=O)C32)cc1 (centres undefined)	1.64	-0.774 (inactive)	0.583 (inactive)	1.25 (inactive)	0.574 (inactive)	0.219 (inactive)	-0.416 (inactive)	0.824 (inactive)	0.974	-0.308	-0.136 (inactive)	0.913	-0.408	-4.39 (inactive)	-0.773 (inactive)	-0.488 (inactive)
CC(CO)N1C(=O)[C@@H]2C3C(=O)OCCC/C=C\[C@H]3OC23C=CCN(Cn2nnc4ccccc42)C(=O)[C@@H]13 (some centres undefined)	0.256	-0.159 (inactive)	0.595 (inactive)	-2.72 (inactive)	0.205 (inactive)	0.549 (inactive)	0.935 (inactive)	0.829 (inactive)	0.605	0.0511	-0.584 (inactive)	0.475	0.357	-2.97 (inactive)	-0.235 (inactive)	0.103 (inactive)
COCCOC(=O)N1C(=O)[C@@]2(c3cc(C#CC4(O)CCCCCC4)ccc31)[C@H](C(N)=O)[C@H]1C(=O)O[C@H](c3ccccc3)[C@H](c3ccccc3)N1[C@@H]2c1ccc(O)cc1	0.061	-0.676 (inactive)	-0.907 (inactive)	-0.942 (inactive)	0.51 (inactive)	0.389 (inactive)	-0.0029 (inactive)	0.761 (inactive)	-1.73	-0.144	0.722 (inactive)	0.503	0.997	-2.76 (inactive)	-0.102 (inactive)	0.245 (inactive)
CCCC[C@@H]1C[C@H]1[C@@H](NC(=O)c1ccccc1)c1ccc(Cl)cc1	1.18	0.127 (inactive)	0.696 (inactive)	-0.402 (inactive)	0.495 (inactive)	-0.359 (inactive)	-1.11 (inactive)	-0.324 (inactive)	1.51	0.0049	-0.778 (inactive)	-2.03	-0.385	-3.04 (inactive)	0.413 (inactive)	-0.524 (inactive)
O=C(O)[C@H](Cc1ccccc1)n1cc(-c2ccccn2)nn1	0.535	-0.65 (inactive)	0.365 (inactive)	-0.435 (inactive)	-0.476 (inactive)	0.911 (inactive)	-0.256 (inactive)	0.23 (inactive)	0.373	0.122	0.355 (inactive)	0.32	0.214	-0.876 (inactive)	0.721 (inactive)	0.662 (inactive)
O=c1cccc(-c2ccc(C(F)(F)F)cc2)o1	-0.0559	-9.38 (active)	0.0889 (inactive)	-0.723 (inactive)	0.0767 (inactive)	-0.962 (inactive)	-0.865 (inactive)	-0.325 (inactive)	0.263	0.0535	0.338 (inactive)	-0.256	1.39	-1.7 (inactive)	0.264 (inactive)	0.197 (inactive)
COc1ccc([Si](C)(C)[C@@H]2[C@@H](CCO)O[C@]3(C(=O)N(Cc4cccc(N5C(=O)c6ccccc6Oc6ccccc65)c4)c4ccccc43)[C@H]2C)cc1	-1.11	1.02 (inactive)	-4.32 (inactive)	0.786 (inactive)	1.64 (inactive)	5.08 (inactive)	1.89 (inactive)	1.48 (inactive)	-2.95	-0.177	0.872 (inactive)	0.41	-2.47	-1.49 (inactive)	-0.665 (inactive)	-0.278 (inactive)
COC(=O)[C@@]1(Cc2ccc(OC)cc2)[C@H]2c3cc(C(=O)N(C)C)n(CCc4c[nH]c5ccc(O)cc45)c3C[C@H]2CN1C(=O)c1ccccc1	-0.855	1.29 (inactive)	-1.64 (inactive)	-0.568 (inactive)	0.15 (inactive)	0.599 (inactive)	-0.135 (inactive)	0.301 (inactive)	-2.36	0.201	0.545 (inactive)	0.657	-1.73	-1.44 (inactive)	0.453 (inactive)	-0.541 (inactive)
CCN(CC)c1ccc(N2CC=CC34O[C@@H]5/C=C\CCC(C)OC(=O)C5[C@H]3C(=O)N(CCO)[C@@H]4C2=O)cc1 (some centres undefined)	-0.68	-0.958 (inactive)	-0.742 (inactive)	0.543 (inactive)	-0.593 (inactive)	-0.481 (inactive)	-0.736 (inactive)	-0.949 (inactive)	-0.833	0.283	1.27 (inactive)	0.461	-1.23	-5.86 (inactive)	0.695 (inactive)	0.21 (inactive)
COc1ccccc1CN1C(=O)c2ccccc2[C@](Cc2ccccc2I)(C(=O)NC(C)C)[C@@H]1c1ccc(CO)cc1	0.985	-0.601 (inactive)	-0.577 (inactive)	-2.47 (inactive)	-0.379 (inactive)	0.862 (inactive)	1.05 (inactive)	1.01 (inactive)	-0.305	-0.253	0.265 (inactive)	0.585	-1.95	-3.59 (inactive)	-0.316 (inactive)	-0.471 (inactive)
Cc1ccc(S[C@]2(C(=O)NC3CC3)CC(=O)N(Cc3ccccc3Cl)[C@@H]2c2ccc(CO)cc2I)cc1	-0.451	-4.44 (inactive)	-3.72 (inactive)	-2.13 (inactive)	0.348 (inactive)	-0.526 (inactive)	0.17 (inactive)	0.932 (inactive)	-1.61	-0.0118	0.98 (inactive)	0.824	0.287	-1.54 (inactive)	0.159 (inactive)	0.858 (inactive)
CC(C)N1CC=CC23O[C@@H]4C=CCCOC(=O)C4[C@H]2C(=O)N(CCO)[C@@H]3C1=O (some centres undefined)	1.74	-0.913 (inactive)	0.839 (inactive)	-2.29 (inactive)	0.525 (inactive)	-0.199 (inactive)	-0.141 (inactive)	-0.327 (inactive)	0.475	-0.251	-0.3 (inactive)	0.172	-0.434	-4.46 (inactive)	-0.494 (inactive)	-0.578 (inactive)
CCOC(=O)C[C@H]1[C@H](OC(=O)c2ccc(-c3ccccc3)cc2)[C@@H](NC(=O)c2ccc3ccccc3c2)c2cc(OCCCO)ccc2N1C(=O)c1ccc2ccccc2n1	-0.138	-0.158 (inactive)	0.175 (inactive)	-0.746 (inactive)	0.927 (inactive)	-0.736 (inactive)	-0.936 (inactive)	-0.808 (inactive)	-0.152	-0.394	0.0454 (inactive)	0.338	0.563	-1.16 (inactive)	-0.361 (inactive)	-0.561 (inactive)
CC(C)(C)OC(=O)CC[C@]1(C(=O)NCCN2CCOCC2)N=C(c2ccc(OCCCO)cc2)O[C@H]1c1ccccc1N=[N+]=[N-]	-0.0231	-0.893 (inactive)	-1.28 (inactive)	0.255 (inactive)	0.494 (inactive)	-0.279 (inactive)	0.23 (inactive)	-0.635 (inactive)	-0.565	-0.16	0.716 (inactive)	0.864	-1.73	-4.1 (inactive)	0.0695 (inactive)	0.234 (inactive)
COc1cc2c(cc1OC)CN(C(=O)[C@@H]1[C@H]3C(=O)O[C@H](c4ccccc4)[C@H](c4ccccc4)N3[C@H](c3ccccc3OCCO)[C@@]13C(=O)Nc1ccc(C#CC4(O)CCCCCC4)cc13)CC2	0.529	0.882 (inactive)	-2.17 (inactive)	0.44 (inactive)	2.03 (inactive)	3.23 (inactive)	-0.236 (inactive)	1.01 (inactive)	0.284	-0.11	0.863 (inactive)	0.822	-1.67	2.22 (inactive)	-0.517 (inactive)	-0.522 (inactive)
C=C[C@H](COC(C)=O)NS(=O)(=O)c1ccc(Br)cc1	0.266	-1.05 (inactive)	-0.05 (inactive)	-1.08 (inactive)	-0.18 (inactive)	0.579 (inactive)	0.165 (inactive)	-0.0304 (inactive)	-0.675	-0.0627	-0.111 (inactive)	0.238	0.463	-0.189 (inactive)	-0.655 (inactive)	-0.782 (inactive)
COc1ccc([Si](C)(C)[C@H]2[C@H](CCO)O[C@@]3(C(=O)N(Cc4cccc(N5CCCCC5=O)c4)c4ccccc43)[C@@H]2C)cc1	-4.02	-0.732 (inactive)	-7.24 (inactive)	-2.94 (inactive)	0.969 (inactive)	4.44 (inactive)	1.83 (inactive)	1.26 (inactive)	-4.57	-0.031	1.41 (inactive)	0.589	-2.7	-5.06 (inactive)	-1.36 (inactive)	-0.572 (inactive)
CC=CC(O)C1C=CC2C(=O)N(c3ccccc3)C(=O)C2N1Nc1ccccc1 (centres undefined)	0.965	-1.01 (inactive)	0.171 (inactive)	-0.174 (inactive)	1.89 (inactive)	-0.564 (inactive)	0.176 (inactive)	0.412 (inactive)	0.394	0.649	0.228 (inactive)	0.813	-0.0445	-4.14 (inactive)	0.0716 (inactive)	-0.167 (inactive)
